Sampled rows, rich in hits. Any-hit rate of the full collection: about 10%.
Luc counter = Counterscreen for Luciferase (Kinase-Glo TM) Inhibition | Potency, µM (doses to about 38.3 µM), for the others: at the top dose activity change, negative = inhibition, usual class: inhibitors | actives 0.28% (n = 200,000) | Kinase-Glo luciferase, ATP luminescence, 8 min | AID 1379, 2008; active = well fitted inhibition curve with a large enough effect; inconclusive = small, poorly fitted or top-dose-only effect; also: potency is read from the fitted curve at half-maximal effect; nearly all actives have a fitted effect of over 60% in size
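Kinase-Glo luciferase light output from ATP and luciferin was measured with 10 uM ATP, within the enzyme's linear range. Buffer: 50 mM imidazole pH 7.2, 50 mM KCl, 7 mM MgCl2, 0.01% Tween 20, 0.05% BSA; luminescence read after 8 min at ambient temperature.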
LMNA splice mod = qHTS Assay for Modulators of Lamin A Splicing; HeLa LMNA splicing GFP/RFP minigene ratio, 48 h; Potency, µM (highest dose often 46.1 µM), for inactives: top-dose ratio change, negative = inhibition, most hits filed as inhibitors; actives 0.01% (n = 200,000); active = well fitted inhibition curve with a large enough effect in the signal ratio, with a control signal flat, not every such curve was filed as active; inconclusive = small, poorly fitted or top-dose-only effect, or effect the other way, or a change in a side signal; the % refers to the signal ratio; also: potency is read from the fitted curve at half-maximal effect
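Read-out is the ratio of GFP to DsRed2 object intensity, acquired by 488 nm laser-scanning cytometry on HeLa lamin A-EGFP minigene reporter cells. Compound incubation 48 hrs at 37 °C in Opti-MEM with 2% FBS; DMSO 0.5% final.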
HPGD inh = qHTS Assay for Inhibitors of HPGD (15-Hydroxyprostaglandin Dehydrogenase) | 15-hydroxyprostaglandin dehydrogenase [NAD(+)] (Homo sapiens), P15428 | purified HPGD, NADH fluorescence kinetic, PGE2 substrate | Potency, µM, for the others: top-dose activity change, negative = inhibition, usual class: inhibitors | actives 4.3% (n = 150,000); also: potency is read from the fitted curve at half-maximal effect
Target sequence (P15428 whole entry, looked up): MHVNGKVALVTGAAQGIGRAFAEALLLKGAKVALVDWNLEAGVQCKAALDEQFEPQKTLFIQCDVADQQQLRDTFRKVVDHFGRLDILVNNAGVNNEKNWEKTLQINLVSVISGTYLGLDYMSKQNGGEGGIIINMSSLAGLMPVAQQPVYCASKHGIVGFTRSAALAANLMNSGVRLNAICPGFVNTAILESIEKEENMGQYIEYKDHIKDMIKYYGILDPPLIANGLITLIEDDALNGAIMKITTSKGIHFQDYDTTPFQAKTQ
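20 nM HPGD preincubated 15 min at room temperature with compound in 50 mM Tris-HCl pH 8, 0.01% Tween 20. Started with 1 mM NAD+ and 30 uM prostaglandin E2; NADH fluorescence (360/450 nm) read 5 times over 30-s intervals, last minus first.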
PNC inhibitor = High Content Assay for Compounds that inhibit the Assembly of the Perinucleolar Compartment | activity change (PNC), negative = inhibition, % at 10 µM | actives 3.1% (n = 140,000) | PC3M PTB-GFP, PNC prevalence imaging, 16 h; hits give low values | AID 2417, 2010;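 active = readout at or below -70, meaning at least 70% loss of cells showing the perinucleolar compartment, a nuclear body marking cancer cells; inconclusive = readout between -30 and a set limit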;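 also: plate controls were DMSO wells for no effect and camptothecin positive control wells for full effect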
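PC3M cells stably expressing PTB-GFP, 750–1000 cells/well, treated 16 h at 37 °C with compound (23 nl of library stock), in duplicate. After paraformaldehyde fixation and Hoechst stain, imaged at 20x; PNC prevalence scored by image analysis.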
ALDH1A1 block = qHTS Assay for Inhibitors of Aldehyde Dehydrogenase 1 (ALDH1A1); Potency, µM (titrated, usually from 75.3 µM), for the others: at the top dose activity, negative = inhibition, usual class: inhibitors; AID 1030, 2008; Purified ALDH1A1, NADH fluorescence, propionaldehyde substrate; Aldehyde dehydrogenase 1A1 (Homo sapiens), P00352; actives 7.3% (n = 220,000);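 also: potency is read from the fitted curve at half-maximal effect; plate controls were no enzyme wells and a reference inhibitor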
* marks the source's active call; other numbers are inactive results; ? = inconclusive; . = no result shown; [ ] = another dose, or the depositor's remark. Unless noted, calls follow the shape of the dose curve; as a rule, active = well fitted inhibition curve with a large enough effect (not every such curve was filed as active); inconclusive = small, poorly fitted or top-dose-only effect, or another doubt; inactive = no such curve, though single readings can be large or run the other way. Unless noted, % is scaled to controls: 0 for no effect and ±100 for the full control effect.

SMILES	Luc counter	LMNA splice mod	HPGD inh	PNC inhibitor	ALDH1A1 block
O=[N+]([O-])c1cccc(C(=S)N2CCN(c3ccccc3)CC2)c1	3.8%	?	22.4µM*	38.8	15.8µM*
Cc1cc(C)c(C(=O)COC(=O)c2cccc(S(=O)(=O)NCc3ccccc3)c2)cc1C	0.2%	-16.8%	-22.6%	10.7	7.3%
O=C(N/N=C/C=C/c1ccccc1[N+](=O)[O-])c1cc(-c2ccccc2)n[nH]1	3.0%	?	25.1µM*	-21.8	?
CN(Cc1ccccc1)C(=O)CSc1nc2ccccc2n1Cc1ccccc1F	.	9.1%[46 µM]	.	.	.
O=[N+]([O-])C(/C=C(\Cl)[N+](=O)[O-])=C(N1CCCCC1)N1CCCCC1	-0.6%	.	.	.	14.1µM*
COc1cc2c(cc1OC)C1(CCCC1)C(N)=C2C#N	-0.8%	-3.9%	-11.7%	-100.0*	5.7%
C=CCN(C(=O)CSc1nc2[nH]ncc2c(=O)n1-c1ccccc1OC)c1ccccc1	-1.6%	?	-2.2%	?	12.6µM*
Cn1cccc1C(=O)N1CCC2(CC1)CN(c1ccccn1)C2	-2.5%	.	?	.	?
COC(=O)C1=C(C)NC(C)=C(C(=O)OCCNCc2ccccc2)C1c1cccc([N+](=O)[O-])c1 (stereo not drawn)	0.0%[39.9 µM]	.	-21.5%	.	-8.5%
O=C(/C=C/Nc1ccccc1F)c1ccc(Br)cc1	-10.6%	-7.5%	-16.2%	-115.2*	3.2%
CCCc1nn2c(=O)cc(COC(=O)c3ccc(NC(=O)COc4ccccc4F)cc3)nc2s1	.	-1.3%[46 µM]	.	.	.
Cc1ccc(S(=O)(=O)/C(C#N)=C/c2c(N3CCN(C)CC3)nc3c(C)cccn3c2=O)cc1	-1.9%	7.5%	?	7.4	?
COc1ccc(-c2n[nH]c(=S)n2/N=C/C=C\c2ccccc2OC)cc1	0.3%	?	0.891µM*	-5.3	?
C=C(Nc1ccc(OC)cc1)C(=O)OC	1.8%	.	-6.6%	.	?
O=C1/C(=C\c2ccco2)SC(=S)N1c1ccccc1	0.1%	1.1%	-19.0%	-5.0	8.91µM*
COc1cccc(C(c2c(C)[nH]n(-c3ccccc3)c2=O)c2c(C)[nH]n(-c3ccccc3)c2=O)c1O	-2.8%	-0.2%	-8.7%	-26.3	-1.1%
Cc1ccc(S(=O)(=O)Oc2ccc(/C=C(/NC(=O)c3ccccc3)C(=O)NCCC(=O)O)cc2)cc1	2.2%	10.2%[46 µM]	.	.	2.51µM*
CCOc1ccc(S(=O)(=O)Nc2cc(S(=O)(=O)N(CC)CC)ccc2N2CCCC2)cc1	-1.6%	17.5%	-10.9%	-121.5*	0.794µM*
Cn1nnnc1SCC(=O)C(C)(C)C	-7.5%	.	.	.	4.8%
CC(=O)O[C@H]1CC[C@@]2(C)C(=CC[C@@H]3[C@H]4CC[C@@H]([C@H](C)C(=O)O)[C@]4(C)CC[C@H]32)C1	1.5%[7.66 µM]	.	-9.4%	.	13.6%[13.5 µM]
CCOC(=O)c1sc(=S)n(-c2ccc(Cl)cc2)c1C	-3.3%	3.0%	-9.0%	?	?
COc1ccc(Cl)cc1NC(=O)c1cc(S(=O)(=O)N(C)Cc2ccccc2)ccc1F	.	-11.0%[46 µM]	.	.	.
Nc1nc(N)c2nc(-c3ccccc3)c(N)nc2n1	-0.8%	?	?	26.3	?
O=c1[nH]sc2ccccc12	-0.3%	?	.	.	?
CCCCCC(=O)/C=C/C=C\C/C=C\C/C=C\CCCC(=O)O	-0.1%	.	-3.3%	.	8.9%
O[C@H](CNc1ccccn1)c1ccccc1	-1.6%[7.66 µM]	.	-6.2%	.	-6.2%[13.5 µM]
COc1ccc(NC(=O)/C(=C\c2ccc(OS(=O)(=O)c3ccc(C)cc3)cc2)NC(=O)c2ccccc2)cc1	-0.5%	-0.3%	-14.8%	9.4	1µM*
COCCn1c(SCC(=O)c2ccc3c(c2)OCCO3)nnc1-c1ccoc1C	-4.2%	?	-23.1%	?	20µM*
N#Cc1nccnc1S(=O)(=O)c1cccs1	.	?	.	.	0.447µM*
